Screening data as filed in PubChem BioAssay.
Sampled rows, rich in hits. Any-hit rate of the full collection: about 11%.
Pf growth 96h = P. falciparum growth inhibition at 96 hour, primary screen for plastid delayed-death inhibitors | Potency, µM (top dose mostly 28.7 µM), for inactives: at the highest dose activity change, negative = inhibition, usual class: inhibitors | 320,000 compounds, 6.9% hits | P. falciparum luciferase reporter growth, 96 h; note: % is set by controls: 0 for no effect and ±100 for the full control effect
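Parasite growth measured via integrated firefly luciferase reporter in P. falciparum. Infected erythrocytes at 2% hematocrit, 0.05% parasitemia final were treated 96 hours at 37 C under 5% CO2, and luminescence was read.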
Pf growth 48h = P. falciparum growth inhibition at 48 hours (one generation). 310,000 compounds, 5.9% hits. P. falciparum luciferase growth in erythrocytes, 48 h. AID 504832. Potency, µM (top dose mostly 28.7 µM), without a hit: top-dose activity change, negative = inhibition, hits mostly inhibitors; note: % is set by controls: 0 for no effect and ±100 for the full control effect
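A one-generation exposure of luciferase-tagged malaria parasites in RPMI 1640/Albumax erythrocyte culture, 37 C and 5% CO2. Inhibition is inferred from decreased luminescence after adding detection reagent.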
HCV inh = HCV inhibition; Potency, µM (series often up to 41.8 µM), without a hit: top-dose activity change, negative = inhibition, most hits filed as inhibitors; Huh7.5.1 HCVcc-Cre infection, luciferase reporter, 44 h; AID 651820; 340,000 compounds, 3.4% hits; note: % is set by controls: 0 for no effect and ±100 for the full control effect
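Infectious HCV cell culture screen: compound-treated cells (1,000/well, pre-plated 4 h) are infected with HCVcc-Cre at roughly 0.5 moi and grown 44 h. Infection is quantified by luciferase signal after 15 min substrate incubation at room temperature.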
NS1 function inh = blocks influenza NS1 protein function. Potency, µM (highest dose often 46.1 µM), for inactives: at the highest dose activity, positive = more growth. 270,000 compounds, 0.4% hits; calls by dose curve; note: actives are rising curves; nearly all actives have a fitted effect of over 50% in size
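Read-out: OD600 growth recovery of NS1-expressing budding yeast. Cells grown overnight at 30C in -URA glucose medium, washed, resuspended and diluted 1:100 in 2% galactose assay medium, pH 6.0. Same strain lacking NS1 served as positive control.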
VACV Venus inh = vaccinia inhibition (Venus reporter); Vaccinia virus Venus reporter expression, fluorescence; AID 720580; Potency, µM (top dose mostly 36.5 µM), for inactives: at the top dose activity change, negative = inhibition, usual class: inhibitors; 330,000 compounds, 0.46% hits; calls by dose curve; tested in A549 cells; note: % is set by controls: 0 for no effect and ±100 for the full control effect; nearly all actives have a fitted effect of over 30% in size
VACV mCherry inh = inhibitors of vaccinia virus infection (mCherry reporter signal) | Vaccinia virus mCherry reporter infection, fluorescence | Potency, µM (doses to about 36.5 µM), without a hit: at the highest dose activity change, negative = inhibition, actives largely listed as inhibitors | 310,000 compounds, 0.63% hits; calls by dose curve; tested in A549 cells; note: % is set by controls: 0 for no effect and ±100 for the full control effect; nearly all actives have a fitted effect of over 35% in size
Numbers without * were called inactive; i = inactive; u = inconclusive; x = no result given; [ ] = dose if it differs, or a comment. Unless noted, calls come from the whole dose curve; as a rule, active = well fitted inhibition curve with a large enough effect; inconclusive = small, poorly fitted or top-dose-only effect, or another doubt; inactive = no such curve, though single readings can be large or run the other way. Potency is the fitted concentration of half-maximal effect.

SMILES	Pf growth 96h	Pf growth 48h	HCV inh	NS1 function inh	VACV Venus inh	VACV mCherry inh
COc1cccc(NC(=O)c2ccc(-n3cnnn3)cc2)c1	4.1µM*	18%	-25%	1%	3%	29%
Cc1nnc(SCc2nc3ccccc3s2)n1-c1ccccc1	u	50%	u	9%	-4%	-5%
CCOC(=O)c1c(N)sc2c1CCC(C)C2 (configuration not stated)	32%	u	-20%	7%	-7%	x
COc1ccc(CCn2c(-c3cccc([N+](=O)[O-])c3)nc3nc4ccccc4nc32)cc1	x	x	11%	x	-3%	-7%
OC(CCN1CCCCC1)(c1ccccc1)c1ccccc1	u	u	-2%[8.37 µM]	-16%	-9%	-1%
C(=N\N1CCN(Cc2ccccc2)CC1)/c1cccnc1	6.6µM*	33%	37%	29%	-8%	-7%
COc1ccc(NC(=O)Cc2c(Cl)cccc2Cl)cn1	-16%	7%	0%	x	0%	2%
Cc1ccc(/C=C/S(=O)(=O)Nc2ccc(C)cc2)cc1	37%	u	11%	x	-6%	i
CC[C@]12c3[nH]c4ccc(OC)cc4c3CCN1C(=O)C(CC(=O)NCCCOC)C[C@@H]2C(=O)N1CCN(C(=O)C2CC2)CC1 (some centres not stated)	x	x	-11%	x	-3%	-10%
O=C(CN1CCN(S(=O)(=O)c2ccc(F)cc2)CC1)Nc1cc(C(F)(F)F)ccc1Cl	u	u	6%	-32%	-31%	x
CCOC(=O)c1c(C)[nH]c(C(=O)COC(=O)c2ccc(F)c(S(=O)(=O)N3CCOCC3)c2)c1C	4%[5.75 µM]	-21%	-13%	-20%	-8%	-12%
CC1(c2ccc(Cl)cc2)NC(=O)CS1 (configuration not stated)	0.26µM*	18%	-5%	0%	-8%	i
COc1ccc(NC(=O)Nc2cccc3c2O[C@H](CN(C)C(=O)Nc2ccc(OC)cc2)[C@@H](C)CN([C@H](C)CO)C3=O)cc1	x	x	-27%	x	-7%	16%
CCN1CCN(CCCNC(=O)c2ccc3c(c2)N(Cc2ccc(C)cc2)CCS3)CC1	u	17µM*	11µM*	-3%	x	x
Cc1ccc(S(=O)(=O)N2CCOCC2)cc1C(=O)N1CCCC1	31%	12%	u	-34%	-6%	-1%
S=C(Nc1ccccc1)Nc1nccs1	7.4µM*	u	u	-33%	-25%	-5%
Cc1ccc(Cn2ccc(NC(=O)c3cc(-c4cccs4)on3)n2)cc1	u	10µM*	-3%	-2%	x	x
COc1ccc2c(c1)-c1nc(/N=C/c3ccc(O)cc3)sc1CC2	4.1µM*	21%	u	-28%	-13%	-28%
CCOC(=O)C1=C(OCc2ccc(Cl)cc2)C2C=C(C)C=CC2N=C1 (configuration not stated)	12µM*	x	-20%	6%	-7%	-13%
Clc1cccc(-c2ccc(C=Nc3ccc(N4CCOCC4)cc3)o2)c1	10µM*	4%	29%	-5%	-7%	-27%
CC1=NN2C(=N)/C(=C\c3cc(C)n(-c4cccc(C)c4)c3C)C(=O)N=C2S1	u	u	-24%	13%	-7%	-4%
Nc1ccc(N2CCCCC2)cc1N1CCCCC1	38%	3.3µM*	u	9%	u	x
Cc1cc(Oc2ccc(C)c(Cl)c2)nc(SCC(=O)c2ccccc2)n1	8%	-7%	u	-3%	-16%	-21%
O=C(O)c1cc(=O)c2c3nc4ccccc4oc-3cc(=O)c2[nH]1	7%	u	x	x	-10%	-10%
O=C(CCC1CCCN(C(=O)c2ccc3c(c2)OCO3)C1)N1CCN(c2ccccn2)CC1 (configuration not stated)	u	u	10µM*	-3%	-17%	0%
SMILES	Pf growth 96h	Pf growth 48h	HCV inh	NS1 function inh	VACV Venus inh	VACV mCherry inh
O=C(NC1CCCc2ccccc21)C1CCN(S(=O)(=O)N2CCCCCC2)CC1 (configuration not stated)	x	-6%	-9%	-1%	-26%	i
Cc1nnc(C)c2c(C)n(C(C)c3ccccc3)c(C)c12 (configuration not stated)	-8%	8.3µM*	10µM*	-1%	-24%	-21%
CCc1cc(=O)oc2cc(C)cc(OCC(=O)N3CCC(C(=O)NC(C)C)(c4ccccc4)CC3)c12	10µM*	10µM*	u	6%	-19%	i
CCOc1ccc(C(=O)c2cn(CC(=O)Nc3ccc(C)c(Cl)c3)c3ccc(OCC)cc3c2=O)cc1	x	x	x	x	-16%	-12%
COc1cccc(Cn2c(Oc3ccccc3)nc3c2c(=O)n(C)c(=O)n3C)c1	u	0.66µM*	u	-17%	-17%	-25%
CC(C)(C)c1ccc(Cn2nnc3c(=O)[nH]c(C4CCCN(C(=O)Cc5cccs5)C4)nc32)cc1 (configuration not stated)	5.2µM*	u	-3%	u	u	-21%
Cc1cc(=O)oc2c3c(cc(OCC(=O)NCC(=O)N[C@H](C(=O)O)C(C)C)c12)OC(C)(C)CC3	1%	-4%	-1%	2%	x	x
CCN(CC)c1nc2c(c(=O)[nH]c(=O)n2C)n1CCOc1ccccc1	0.66µM*	0%	-11%	15%	-20%	-6%
Clc1cccc(-c2cc3nc4c(c(N5CCN(c6cnccn6)CC5)n3n2)CCCC4)c1	-20%	2.1µM*	7%	8%	-28%	x
COc1ccc(-c2n[nH]c(C)c2-c2cnn(-c3ccccc3)c2)c(O)c1C	u	-1%	11µM*	13%	x	x
CCCCCCOc1ccc(/C(C)=N/NC2=NCCN2)cc1[N+](=O)[O-]	28%	u	32µM*	10%	x	x
O=C(CCC(=O)Nc1cc(C(F)(F)F)ccc1Cl)N/N=C\c1cc([N+](=O)[O-])ccc1O	266%	13µM*	-2%	-6%	-5%	-20%
